Reference: PubChem BioAssay (NCI)
The panel holds about 79,000 compounds, 15% with a hit somewhere; the sample as a whole holds those more often. Active and inactive are the calls of the source. Rule as the data show it: active = growth inhibition above about 70%; inactive = the rest.

How the values were obtained:
[1] = NCI Yeast Anticancer Drug Screen. Data for the rad50 strain (AID 155);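 also: 0% = growth of vehicle-only cultures of the same strain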; settings: S. cerevisiae rad50 strain growth inhibition, stronger effect = higher value
Outline: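 Vehicle-treated cultures provide the reference for the growth inhibition reported for compound-exposed, repair-deficient yeast.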

[2] = NCI Yeast Anticancer Drug Screen. Data for the mec2-1 strain (AID 157); settings: S. cerevisiae mec2-1 strain, stronger effect = higher value
Outline: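 Yeast mec2-1 mutant treated with compound. Readout: growth inhibition vs vehicle controls.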

[3] = NCI Yeast Anticancer Drug Screen. Data for the sgs1 mgt1 strain (AID 161);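 also: 0% = growth of cultures given vehicle only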; settings: S. cerevisiae sgs1 mgt1 strain, stronger effect = higher value
Outline: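 Inhibition of yeast growth, normalised to vehicle-treated controls, is reported for a strain bearing genetic alterations in DNA damage repair.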

[4] = NCI Yeast Anticancer Drug Screen. Data for the cln2 rad14 strain (AID 165);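 also: 0% = growth equal to vehicle treated cultures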; settings: S. cerevisiae cln2 rad14 strain, stronger effect = higher value
Outline: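 cln2 rad14 yeast strain; compound exposure; growth inhibition read vs vehicle controls.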

[5] = NCI Yeast Anticancer Drug Screen. Data for the bub3 strain (AID 167); settings: S. cerevisiae bub3 mutant strain, stronger effect = higher value
Outline: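 Mutant yeast screening strain plus compound; vehicle-treated cultures serve as the 0% inhibition reference.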

[6] = NCI Yeast Anticancer Drug Screen. Data for the mlh1 rad18 strain (AID 175); settings: S. cerevisiae mlh1 rad18 strain growth inhibition, stronger effect = higher value
Outline: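 Yeast w/ defined DNA-repair lesions; compound exposure; growth vs vehicle controls → % inhibition.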

[7] = at 5.0 µM (retest, dose inferred, filed as 0.5)
[8] = at 50.0 µM (retest, dose inferred, filed as 5.0)

Measured: growth inhibition

CC1(C(=O)O)CCCC2(C)c3cc(O)ccc3CCC12 (stereo not given)
active: [1]; [8] 83% | [2]; [8] 86% | [3]; [8] 88% | [4]; [8] 89% | [5]; [8] 87% | [6]; [8] 89%
inactive: [1]; [7] 2% | [1]; at 50.0 µM 18.4% | [2]; [7] 2% | [2]; at 50.0 µM 13% | [3]; [7] 2% | [3]; at 50.0 µM 46.4% | [4]; [7] -3% | [4]; at 50.0 µM 52.4% | [5]; [7] 5% | [5]; at 50.0 µM 41.9% | [6]; [7] 3% | [6]; at 50.0 µM 42.5%

CC1(C)CC2(c3ccccc3)CC(c3ccccc3)C1C(C(=O)O)C2C(=O)O (stereo not given)
active: [1]; [8] 99% | [1]; at 50.0 µM 99.2% | [2]; [8] 99% | [2]; at 50.0 µM 99.3% | [3]; [8] 99% | [3]; at 50.0 µM 99.2% | [4]; [8] 99% | [4]; at 50.0 µM 98.8% | [5]; [8] 96% | [5]; at 50.0 µM 98.5% | [6]; [8] 99% | [6]; at 50.0 µM 99.2%
inactive: [1]; [7] 28% | [2]; [7] 27% | [3]; [7] 10% | [4]; [7] 7% | [5]; [7] 35% | [6]; [7] 17%

CN(C)C(=S)Nc1nnc(NC23CC4CC(CC(C4)C2)C3)s1
active: [1]; at 50.0 µM 96.7% | [2]; [8] 89% | [2]; at 50.0 µM 96.2% | [3]; at 50.0 µM 97.8% | [4]; [8] 94% | [4]; at 50.0 µM 95.6% | [5]; [8] 96% | [5]; at 50.0 µM 93% | [6]; at 50.0 µM 97%
inactive: [1]; [7] -1% | [1]; [8] 61% | [2]; [7] -29% | [3]; [7] 15% | [3]; [8] 60% | [4]; [7] -22% | [5]; [7] 3% | [6]; [7] -2% | [6]; [8] 48%

COc1cc(C2c3[nH]c4ccccc4c3[C@@H](Nc3ccc(C#N)cc3)[C@H]3COC(=O)N23)cc(OC)c1O (stereo not given in full)
inactive: [1]; [7] 19% | [2]; [7] 21% | [3]; [7] -15% | [3]; [8] 61% | [3]; at 50.0 µM 58.8% | [4]; [7] -3% | [4]; [8] 57% | [5]; [7] -23% | [5]; at 50.0 µM 65.9% | [6]; [7] 21% | [6]; at 50.0 µM 50.8%
active: [1]; [8] 95% | [1]; at 50.0 µM 73.8% | [2]; [8] 91% | [2]; at 50.0 µM 77.3% | [4]; at 50.0 µM 71.4% | [5]; [8] 70% | [6]; [8] 71%

Oc1c(Cl)cc(Cl)cc1Cl.[Cu+2]
inactive: [1]; [7] 6% | [2]; [7] -28% | [3]; [7] -4% | [4]; [7] -9% | [5]; [7] -10% | [6]; [7] 0%
active: [1]; [8] 95% | [1]; at 50.0 µM 99.7% | [2]; [8] 98% | [2]; at 50.0 µM 99.5% | [3]; [8] 94% | [3]; at 50.0 µM 99.8% | [4]; [8] 97% | [4]; at 50.0 µM 98.2% | [5]; [8] 97% | [5]; at 50.0 µM 99.5% | [6]; [8] 98% | [6]; at 50.0 µM 99.3%

COC1CC2C=C(C)/C=C/C=C/C(=O)NC(c3ccccc3)C/C=C/CCC(O)CC(=O)C2=C1O (stereo not given)
active: [1]; [7] 97% | [1]; [8] 99% | [1]; at 50.0 µM 91.5% | [2]; [7] 98% | [2]; [8] 99% | [2]; at 50.0 µM 92.8% | [3]; [7] 99% | [3]; [8] 99% | [3]; at 50.0 µM 92.5% | [4]; [7] 98% | [4]; [8] 99% | [4]; at 50.0 µM 91.3% | [5]; [7] 99% | [5]; [8] 99% | [5]; at 50.0 µM 88.7% | [6]; [7] 98% | [6]; [8] 99% | [6]; at 50.0 µM 91.7%

O=C1C(F)=C(N2CC2)C(=O)C(N2CCOCC2)=C1N1CC1
active: [1]; [7] 94% | [1]; [8] 98% | [1]; at 50.0 µM 90% | [2]; [7] 99% | [2]; [8] 98% | [2]; at 50.0 µM 89.8% | [3]; [7] 98% | [3]; [8] 98% | [3]; at 50.0 µM 89.8% | [4]; [7] 98% | [4]; [8] 96% | [4]; at 50.0 µM 84.5% | [5]; [7] 99% | [5]; [8] 97% | [5]; at 50.0 µM 91.9% | [6]; [7] 97% | [6]; [8] 97% | [6]; at 50.0 µM 92%

Cc1ccc(N=P(c2ccccc2)(c2ccccc2)c2ccccc2)cc1.[Br][Hg][Br]
active: [1]; [7] 99% | [1]; [8] 99% | [1]; at 50.0 µM 98.8% | [2]; [7] 100% | [2]; [8] 100% | [2]; at 50.0 µM 97.6% | [3]; [7] 99% | [3]; [8] 99% | [3]; at 50.0 µM 98% | [4]; [7] 99% | [4]; [8] 99% | [4]; at 50.0 µM 98.3% | [5]; [7] 98% | [5]; [8] 99% | [5]; at 50.0 µM 98.8% | [6]; [7] 99% | [6]; [8] 99% | [6]; at 50.0 µM 97.1%

C#CC[As+](c1ccccc1)(c1ccccc1)c1ccccc1
inactive: [1]; [7] 31% | [2]; [7] 29% | [3]; [7] 45% | [4]; [7] 37% | [5]; [7] 34% | [6]; [7] 45%
active: [1]; [8] 98% | [1]; at 50.0 µM 88.4% | [2]; [8] 99% | [2]; at 50.0 µM 91.8% | [3]; [8] 100% | [3]; at 50.0 µM 92.5% | [4]; [8] 95% | [4]; at 50.0 µM 88.8% | [5]; [8] 99% | [5]; at 50.0 µM 91.2% | [6]; [8] 98% | [6]; at 50.0 µM 88.9%

C[CH2][Sn]([F])([CH2]C)[CH2]C
active: [1]; [8] 75% | [1]; at 50.0 µM 86.6% | [2]; [8] 92% | [2]; at 50.0 µM 89.7% | [3]; [8] 90% | [3]; at 50.0 µM 88.6% | [5]; [8] 76% | [5]; at 50.0 µM 88.6% | [6]; [8] 89% | [6]; at 50.0 µM 88.3%
inactive: [1]; [7] 8% | [2]; [7] 6% | [3]; [7] 9% | [4]; [7] -6% | [4]; [8] 60% | [4]; at 50.0 µM 64.2% | [5]; [7] 3% | [6]; [7] 5%
